Screens (PubChem BioAssay)
In the library only some 7.6% were active in any assay of this set; here they are far more common.
HEK293 cAMP ctrl: raises cAMP in parental HEK293 cells, TSHR agonist counter-screen; parental HEK293 CNG cAMP sensor, membrane potential fluorescence; Potency, µM (highest dose often 57.1 µM), hits mostly activators; 73,000 tested, 2.5% active; note: nearly all actives have a fitted effect of over 55% in size
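Parental HEK 293 cells stably expressing a modified CNG channel (no TSHR) report cAMP rise as membrane depolarization. Membrane potential dye with 100 uM RO 20-1724 was loaded for 60 min at room temperature, then compound added for 30 min; fluorescence read at 590 nm.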
CRE-bla Fsk: alters forskolin-stimulated CRE reporter signaling in CHO cells; 71,000 tested, 2.5% active; AID 662; Potency, µM (top dose mostly 38.2 µM), usual class: activators; CHO CRE-bla reporter (cAMP response element driving beta-lactamase), forskolin EC10, beta-lactamase ratio; active = well fitted activation curve with a large enough effect in the signal ratio, with a control signal flat, not every such curve was filed as active; inconclusive = small, poorly fitted or top-dose-only effect, or effect the other way, or a change in a side signal; the % refers to the signal ratio
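Using CellSensor CRE-bla CHO cells in Opti-MEM with 0.5% dialyzed FBS, compounds were titrated with EC10 NKH 477 for 3 h at 37 °C. CCF4 ratio (460/530 nm) gave %Activity; AC50 derived.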
TSHR agonist: agonists of human thyroid stimulating hormone receptor; HEK293-CNG-TSHR cells (CNG channel as cAMP sensor), membrane potential dye, cAMP; Potency, µM (doses to about 57.1 µM), actives largely listed as activators; 73,000 tested, 0.48% active; active = well fitted activation curve with a large enough effect in the main read-out, with a control signal flat, not every such curve was filed as active; inconclusive = small, poorly fitted or top-dose-only effect, or a change in a side signal; inactive = no such curve, though single readings can be large or run the other way; reference of the percent scale not stated here;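 note: the control signal comes from parental cells without the receptor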
Target sequence (P16473 whole entry, looked up): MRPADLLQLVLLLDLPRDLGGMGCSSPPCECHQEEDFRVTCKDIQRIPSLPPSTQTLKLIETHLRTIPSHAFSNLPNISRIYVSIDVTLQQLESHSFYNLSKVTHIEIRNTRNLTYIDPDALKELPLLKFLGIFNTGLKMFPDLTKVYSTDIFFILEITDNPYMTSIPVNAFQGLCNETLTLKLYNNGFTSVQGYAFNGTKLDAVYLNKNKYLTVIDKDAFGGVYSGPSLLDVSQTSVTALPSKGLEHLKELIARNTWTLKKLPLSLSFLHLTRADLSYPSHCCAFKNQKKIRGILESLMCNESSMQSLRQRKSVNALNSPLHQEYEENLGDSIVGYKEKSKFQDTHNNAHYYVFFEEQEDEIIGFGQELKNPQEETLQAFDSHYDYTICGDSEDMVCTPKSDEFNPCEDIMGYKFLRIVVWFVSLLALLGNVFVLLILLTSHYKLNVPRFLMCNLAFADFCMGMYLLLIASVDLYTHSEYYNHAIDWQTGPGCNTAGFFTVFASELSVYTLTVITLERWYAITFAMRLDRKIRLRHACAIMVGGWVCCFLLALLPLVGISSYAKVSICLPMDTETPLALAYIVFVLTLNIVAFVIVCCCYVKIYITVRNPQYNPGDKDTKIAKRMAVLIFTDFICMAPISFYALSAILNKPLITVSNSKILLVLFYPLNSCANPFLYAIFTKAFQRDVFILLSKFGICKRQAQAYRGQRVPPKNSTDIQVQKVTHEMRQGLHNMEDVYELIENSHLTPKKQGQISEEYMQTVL
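cAMP rise detected as CNG-channel membrane depolarization by fluorescent dye (emission 590 nm), 30 min after compound, following 60 min dye loading containing 100 uM RO 20-1724 at room temperature. Cells: TSHR/CNG HEK 293, with parental CNG HEK 293 as control.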
Tau fil binding: tau filament binding | Potency, µM (titrated, usually from 57.1 µM) | recombinant tau filaments, thioflavin S fluorescence, 15 h; filaments grown with octadecylsulfate alongside compound | 71,000 tested, 2% active | P10636;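 note: actives lower thioflavin S fluorescence by blocking filaments or displacing dye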
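Thioflavine S fluorescence (ex 450, em 510 nm) reports filaments formed from 1 uM human tau plus 30 uM ODS over 15 h at 37 C (10 mM HEPES pH 7.4, 100 mM NaCl, 5 mM DTT); compounds displacing dye or blocking filaments lower signal.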
ERK AVP inh: inhibitors of vasopressin-stimulated ERK signaling pathway; AID 995; HEK293-V1b, vasopressin-stimulated pERK AlphaScreen; Potency, µM (top dose mostly 57.5 µM), hits mostly inhibitors; 72,000 tested, 0.99% active; note: nearly all actives have a fitted effect of over 55% in size
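qHTS, compounds titrated on V1b-expressing HEK293 cells. Preincubation 30 min at 37C, vasopressin 25 nM for 5 min, lysis 10 min, bead incubation 5 hr at room temperature.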
Large screens that a line does not name were inactive; ! = repeats disagree. Unless noted, calls come from the whole dose curve; as a rule, active = well fitted curve in the direction sought with a large enough effect; inconclusive = small, poorly fitted or top-dose-only effect, or another doubt; inactive = no such curve, though single readings can be large; an effect the other way counts as inactive or inconclusive.

Cc1cc(O)c2c(c1)C(=O)c1cc(O)cc(O)c1C2=O	CRE-bla Fsk inconclusive, TSHR agonist inconclusive, Tau fil binding 2.5µM, ERK AVP inh inconclusive
CCC(=Nc1ccc(OC)cc1OC)c1c(O)n(C2CCCCC2)c(=O)[nH]c1=O	HEK293 cAMP ctrl inconclusive, CRE-bla Fsk inconclusive, TSHR agonist inconclusive, Tau fil binding 10µM
CN(C)c1ccc2c(c1)N=C(c1ccco1)OP2(=S)N1CCOCC1 (centres undefined)	TSHR agonist 16µM
COc1ccc2c(c1OC)C(=O)O[C@H]2[C@H]1c2cc3c(cc2CCN1C)OCO3	HEK293 cAMP ctrl 13µM!, CRE-bla Fsk inconclusive, TSHR agonist inconclusive, Tau fil binding inconclusive
COc1ccc2c(c1O)-c1cccc3c1[C@H](C2)N(C)CC3	none
c1ccc(CN2CCC3(CCc4ccccc43)CC2)cc1	HEK293 cAMP ctrl 32µM, CRE-bla Fsk inconclusive, TSHR agonist inconclusive, Tau fil binding inconclusive
COc1ccc2c3c1O[C@@H]1C(=O)CC[C@@]4(O)[C@@H](C2)N(CC2CC2)CC[C@]314	HEK293 cAMP ctrl inconclusive, TSHR agonist inconclusive
CCCC/C(C)=C/[C@@H](NP(=O)(c1ccccc1)c1ccccc1)c1ccccc1	HEK293 cAMP ctrl 16µM, CRE-bla Fsk inconclusive, TSHR agonist inconclusive
C=CCn1c(O)c(C(CC)=NCCCO)c(=O)[nH]c1=O	none
CC[C@@H]1CN2CC[C@@H]1C[C@H]2[C@@H](O)c1ccnc2ccc(OC)cc12	HEK293 cAMP ctrl inconclusive, TSHR agonist inconclusive, Tau fil binding inconclusive (no result: ERK AVP inh)
Cc1c([C@@H](C)[C@H]2NC[C@H](C)C[C@@H]2O)ccc2c1C[C@@H]1[C@H]2CC=C2C[C@@H](O)CC[C@@]21C	none
CC(C)(C)[C@@]1(O)C[C@@H]2OC(=O)C[C@@]23C(=O)O[C@H]2OC(=O)[C@@H](O)[C@]231	CRE-bla Fsk inconclusive, Tau fil binding inconclusive (no result: ERK AVP inh)
C[C@@]12CC[C@H]3[C@@H](CC=C4C[C@H](OS(=O)(=O)O)CC[C@]43C)[C@H]1CCC2=O	HEK293 cAMP ctrl inconclusive, TSHR agonist inconclusive
C=CCN1CC[C@]23c4c5ccc(O)c4O[C@@H]2/C(=N/NC(=O)c2ccccc2)CC[C@@]3(O)[C@H]1C5	none
CCCCCP(=O)(O)c1ccccc1	none
COc1ccc(C2=NCC(=O)N(CC(=O)NCc3ccco3)c3sc4c(c32)CCCC4)cc1OC	CRE-bla Fsk inconclusive (no result: TSHR agonist)
COc1ccc(C=O)cc1	HEK293 cAMP ctrl inconclusive, TSHR agonist inconclusive
CCOC(=O)c1c(C)n(Cc2ccco2)c2ccc(OC)cc12	HEK293 cAMP ctrl 25µM, CRE-bla Fsk inconclusive, TSHR agonist inconclusive
CCCC/C=C/[C@@H](NP(=O)(c1ccccc1)c1ccccc1)c1ccccc1OC	HEK293 cAMP ctrl 2µM, CRE-bla Fsk inconclusive, TSHR agonist inconclusive
Cc1ccccc1[N+](=O)[O-]	none
COC(=O)[C@@H]1C[C@@]1(C)[C@@H](NP(=O)(c1ccccc1)c1ccccc1)c1ccccc1	HEK293 cAMP ctrl 1.3µM, TSHR agonist inconclusive
COc1ccc(P2(=O)Nc3ccccc3N2)cc1	CRE-bla Fsk inconclusive, Tau fil binding 16µM, ERK AVP inh inconclusive
CN(C)[C@@H]1C(=O)C(C(N)=O)=C(O)[C@]2(O)C(=O)C3=C(O)c4c(O)cccc4[C@@](C)(O)[C@@H]3C[C@@H]12	CRE-bla Fsk inconclusive, Tau fil binding inconclusive (no result: ERK AVP inh)
COc1cc([C@H]2c3cc4c(cc3[C@@H](O)[C@@H]3COC(=O)[C@H]23)OCO4)cc(OC)c1OC	HEK293 cAMP ctrl inconclusive, CRE-bla Fsk 0.013µM, TSHR agonist inconclusive, ERK AVP inh inconclusive
CCC(=NCc1ccco1)c1c(O)n(C2CCCCC2)c(=O)[nH]c1=O	CRE-bla Fsk inconclusive
COC(=O)C1=C(C)NC(C)=C(C(=O)OC)C1c1ccccc1[N+](=O)[O-]	CRE-bla Fsk 2µM!, Tau fil binding inconclusive, ERK AVP inh 25µM! (no result: HEK293 cAMP ctrl)
O=c1cccc2n1C[C@@H]1C[C@H]2CN2CCCC[C@H]12	CRE-bla Fsk inconclusive, Tau fil binding 32µM (no result: ERK AVP inh)
O=c1cccc2n1CC1CC2CN2CCCC[C@H]12 (some centres undefined)	none (no result: HEK293 cAMP ctrl, CRE-bla Fsk, TSHR agonist, Tau fil binding)
C=CCn1c(O)c(C(CC)=NCc2cc(OC)cc(OC)c2)c(=O)[nH]c1=O	HEK293 cAMP ctrl inconclusive, CRE-bla Fsk 10µM, TSHR agonist inconclusive, ERK AVP inh inconclusive
COc1ccc2[nH]c3c(c2c1)CCN=C3C	Tau fil binding 2.5µM
